Data as given in paper PMC5700166.
Substitutions are numbered along the chain they refer to.

What was measured:
Assay in all cases: protein-binding microarray (PBM); PBM: ~300 nM protein, 6 mM HEPES pH 7.8, 80 mM KCl, 0.5 mM EDTA, 0.5 mM EGTA, 6% glycerol, 35 ng/ul poly-dIdC, 1% milk, 1 h, room temperature; Ap Aiptasia and Nv Nematostella (sea anemones) / Co Capsaspora / Aq Amphimedon (sponge) / Dm Drosophila / Hu human; RHD is the Rel homology domain; high values mean tight binding
Settings in all cases: dsDNA, one strand shown
GST-Ap-NF-kB RHD = target: T1, GST-Ap-NF-kB RHD (Exaiptasia pallida (Aiptasia), UniProt A0A913YAJ5 2-422)
T1 sequence: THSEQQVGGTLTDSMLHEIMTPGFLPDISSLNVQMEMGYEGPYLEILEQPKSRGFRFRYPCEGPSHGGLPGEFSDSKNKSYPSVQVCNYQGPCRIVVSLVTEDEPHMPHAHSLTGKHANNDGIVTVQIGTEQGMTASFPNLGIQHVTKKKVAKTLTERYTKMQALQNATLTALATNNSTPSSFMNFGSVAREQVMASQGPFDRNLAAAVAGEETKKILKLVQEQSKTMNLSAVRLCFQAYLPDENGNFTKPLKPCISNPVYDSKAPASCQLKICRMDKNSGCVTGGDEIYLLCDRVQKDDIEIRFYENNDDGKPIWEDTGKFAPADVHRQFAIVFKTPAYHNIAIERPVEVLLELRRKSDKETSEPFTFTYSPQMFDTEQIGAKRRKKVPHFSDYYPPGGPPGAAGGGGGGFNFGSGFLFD

[1] = target: T2, GST-Nv-NF-kB (Cys allele) (Nematostella vectensis, UniProt E5G601 2-411)
T2 sequence: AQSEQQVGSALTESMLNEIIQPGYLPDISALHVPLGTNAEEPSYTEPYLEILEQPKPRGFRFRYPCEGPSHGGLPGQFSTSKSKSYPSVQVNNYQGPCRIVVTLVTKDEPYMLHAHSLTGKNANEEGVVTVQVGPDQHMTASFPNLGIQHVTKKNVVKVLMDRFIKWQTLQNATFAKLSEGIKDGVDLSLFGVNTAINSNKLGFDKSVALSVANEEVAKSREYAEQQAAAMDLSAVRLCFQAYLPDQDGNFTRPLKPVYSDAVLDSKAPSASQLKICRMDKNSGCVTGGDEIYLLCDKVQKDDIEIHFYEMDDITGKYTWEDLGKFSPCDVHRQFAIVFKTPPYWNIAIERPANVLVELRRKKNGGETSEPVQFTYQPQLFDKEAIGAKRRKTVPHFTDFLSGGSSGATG

[2] = target: T3, GST-Nv-NF-kB (Ser allele) (Nematostella vectensis, UniProt A7UNT2 2-411)
T3 sequence: T2 sequence with Q21R, C66S, S207N, E215Q, V217A, E225K, A268E, D399E

GST-Co-NF-kB = target: T4, GST-Co-NF-kB (Capsaspora owczarzaki, UniProt F1ARL5 200-546)
T4 sequence: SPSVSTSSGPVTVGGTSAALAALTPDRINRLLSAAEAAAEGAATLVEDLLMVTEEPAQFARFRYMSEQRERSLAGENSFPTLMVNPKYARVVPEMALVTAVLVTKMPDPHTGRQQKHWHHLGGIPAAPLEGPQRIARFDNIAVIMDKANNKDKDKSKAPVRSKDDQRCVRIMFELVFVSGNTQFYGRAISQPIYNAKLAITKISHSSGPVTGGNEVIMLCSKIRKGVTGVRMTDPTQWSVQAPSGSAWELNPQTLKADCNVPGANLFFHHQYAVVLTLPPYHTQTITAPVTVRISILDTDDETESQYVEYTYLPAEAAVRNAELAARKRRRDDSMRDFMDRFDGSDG

GST-Dm-Relish = target: T5, GST-Dm-Relish (Drosophila melanogaster, UniProt Q94527 99-473)
T5 sequence: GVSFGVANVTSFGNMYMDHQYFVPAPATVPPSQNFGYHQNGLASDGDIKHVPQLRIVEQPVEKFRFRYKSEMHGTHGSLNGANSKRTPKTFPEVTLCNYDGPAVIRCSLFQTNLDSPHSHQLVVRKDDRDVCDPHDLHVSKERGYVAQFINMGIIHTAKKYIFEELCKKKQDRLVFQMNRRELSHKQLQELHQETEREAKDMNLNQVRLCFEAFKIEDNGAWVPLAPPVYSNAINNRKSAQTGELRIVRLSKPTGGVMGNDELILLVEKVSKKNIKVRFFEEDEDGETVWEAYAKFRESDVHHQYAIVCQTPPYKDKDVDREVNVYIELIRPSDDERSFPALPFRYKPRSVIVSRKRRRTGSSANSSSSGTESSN

GST-Aq-NF-kB = target: T6, GST-Aq-NF-kB (Amphimedon queenslandica, UniProt A9Y5G7 2-389)
T6 sequence: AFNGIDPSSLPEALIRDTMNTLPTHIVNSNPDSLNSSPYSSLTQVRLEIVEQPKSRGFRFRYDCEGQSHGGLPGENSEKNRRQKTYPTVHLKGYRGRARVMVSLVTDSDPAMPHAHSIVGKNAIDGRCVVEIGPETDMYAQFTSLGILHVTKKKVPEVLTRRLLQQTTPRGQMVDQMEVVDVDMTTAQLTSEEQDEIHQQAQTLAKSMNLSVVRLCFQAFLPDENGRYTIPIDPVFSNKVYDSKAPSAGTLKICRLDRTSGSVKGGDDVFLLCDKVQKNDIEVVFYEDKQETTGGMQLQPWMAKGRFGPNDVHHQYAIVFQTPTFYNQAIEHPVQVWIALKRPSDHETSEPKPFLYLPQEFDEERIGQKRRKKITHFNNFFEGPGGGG

GST-Hu-p50 = GST-Hu-p50 (Homo sapiens, UniProt P19838 7-356)
Chain of GST-Hu-p50 (P19838 7-356): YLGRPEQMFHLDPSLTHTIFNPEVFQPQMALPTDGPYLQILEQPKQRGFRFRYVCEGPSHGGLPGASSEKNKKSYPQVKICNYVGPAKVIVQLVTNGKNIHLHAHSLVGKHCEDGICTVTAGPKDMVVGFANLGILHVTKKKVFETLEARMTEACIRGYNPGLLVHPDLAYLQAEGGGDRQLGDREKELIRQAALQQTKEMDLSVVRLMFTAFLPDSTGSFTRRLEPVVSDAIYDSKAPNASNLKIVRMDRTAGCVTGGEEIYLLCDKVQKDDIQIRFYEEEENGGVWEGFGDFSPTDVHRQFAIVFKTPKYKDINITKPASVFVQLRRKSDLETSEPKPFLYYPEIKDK

Sequence | binding signal (GST-Ap-NF-kB RHD) [z-score] | binding signal [1] [z-score] | binding signal [2] [z-score] | binding signal (GST-Co-NF-kB) [z-score] | binding signal (GST-Dm-Relish) [z-score] | binding signal (GST-Aq-NF-kB) [z-score] | binding signal (GST-Hu-p50) [z-score]
CCGATTAACATCAGGGGGGTATATGATGTTAATCGGGTCTTGATTCGCTTGACGCTGCTG | 5.34 | 2.99 | 4.19 | 5.73 | 3.95 | 4.1 | 3.59
CCGATTAACATCAGGAAACCCCCTGATGTTAATCGGGTCTTGATTCGCTTGACGCTGCTG | 11.2 | 10.1 | 9.07 | 3.13 | 10.1 | 10.5 | 8.19
CCGATTAACATCACAGAACCCCCTGATGTTAATCGGGTCTTGATTCGCTTGACGCTGCTG | 7.53 | 5.51 | 7.39 | 2.33 | 7.46 | 5.42 | 6.43
CCGATTAACATCAGGGGAATATATGATGTTAATCGGGTCTTGATTCGCTTGACGCTGCTG | 7.96 | 9.67 | 9 | 7.8 | 5.02 | 7.45 | 6.01
CCGATTAACATCAGGGGATTTCATGATGTTAATCGGGTCTTGATTCGCTTGACGCTGCTG | 9.36 | 9.75 | 10.8 | 3.46 | 8.36 | 6.85 | 7.42
CCGATTAACATCAATTCTCCCCCTGATGTTAATCGGGTCTTGATTCGCTTGACGCTGCTG | 6.48 | 6.19 | 8.64 | 10.7 | 3.06 | 5.16 | 6.9
CCGATTAACATCACAACTCCCCCTGATGTTAATCGGGTCTTGATTCGCTTGACGCTGCTG | 5.84 | 4.69 | 5.89 | 6.16 | 3.67 | 5.15 | 5.55
CCGATTAACATCAAAGCATCCCCTGATGTTAATCGGGTCTTGATTCGCTTGACGCTGCTG | 4.67 | 5.06 | 6.87 | 3.43 | 3.26 | 4.15 | 4.58
CCGATTAACATCAAAAAAAACCCTGATGTTAATCGGGTCTTGATTCGCTTGACGCTGCTG | 5.46 | 6.25 | 6.4 | 1.62 | 7.4 | 7.35 | 5.56
CCGATTAACATCAGGGGGACTACTGATGTTAATCGGGTCTTGATTCGCTTGACGCTGCTG | 6.49 | 4.44 | 4.46 | 4.53 | 6.39 | 5.25 | 4.55
CCGATTAACATCAGGGAATTACCTGATGTTAATCGGGTCTTGATTCGCTTGACGCTGCTG | 8.44 | 9.55 | 9.14 | 5.01 | 8.83 | 9.49 | 5.8
CCGATTAACATCAAAAAACTCCCTGATGTTAATCGGGTCTTGATTCGCTTGACGCTGCTG | 6.44 | 8.22 | 8.11 | 3.38 | 7.13 | 7.46 | 5.69
CCGATTAACATCAGGGGGAAAGATGATGTTAATCGGGTCTTGATTCGCTTGACGCTGCTG | 5.81 | 5.7 | 7.72 | 8.03 | 2.89 | 5.04 | 5.75
CCGATTAACATCAGGGGGCTTTATGATGTTAATCGGGTCTTGATTCGCTTGACGCTGCTG | 5.16 | 5.53 | 4.34 | 1.85 | 6.23 | 5.44 | 5.71
CCGATTAACATCAGGAAGTCCCCTGATGTTAATCGGGTCTTGATTCGCTTGACGCTGCTG | 8.63 | 8.97 | 6.92 | 2.68 | 8.96 | 8.77 | 6.94
CCGATTAACATCAGGGGATTTTATGATGTTAATCGGGTCTTGATTCGCTTGACGCTGCTG | 10.4 | 11.7 | 12.7 | 4.81 | 9.55 | 8.66 | 8.09
CCGATTAACATCAGGGGGTACAATGATGTTAATCGGGTCTTGATTCGCTTGACGCTGCTG | 4.98 | 3.08 | 4.91 | 4.94 | 2.37 | 2.98 | 3.09
CCGATTAACATCAGGAGTGTCCCTGATGTTAATCGGGTCTTGATTCGCTTGACGCTGCTG | 2.12 | 2.48 | 1.44 | 1.05 | 1.23 | 4.83 | 1.29
CCGATTAACATCAGGATTTACCCTGATGTTAATCGGGTCTTGATTCGCTTGACGCTGCTG | 3.04 | 4.29 | 3.54 | 1.85 | 5.15 | 6.67 | 3.39
CCGATTAACATCACCCTTCCCCCTGATGTTAATCGGGTCTTGATTCGCTTGACGCTGCTG | 4.54 | 4.49 | 5.26 | 5.61 | 2.99 | 4.32 | 4.43
CCGATTAACATCAGGATTACCCATGATGTTAATCGGGTCTTGATTCGCTTGACGCTGCTG | 2.92 | 2.65 | 2.12 | 1.67 | 2.52 | 3.19 | 1.83
CCGATTAACATCAATAACCCCCCTGATGTTAATCGGGTCTTGATTCGCTTGACGCTGCTG | 6.33 | 5.55 | 5.48 | 4.7 | 8.07 | 6.46 | 5.76
CCGATTAACATCAAGGGGACTTCTGATGTTAATCGGGTCTTGATTCGCTTGACGCTGCTG | 7.92 | 7.59 | 7.54 | 2.41 | 7.45 | 6.14 | 6.74
CCGATTAACATCAAGGGGATCCCTGATGTTAATCGGGTCTTGATTCGCTTGACGCTGCTG | 9.22 | 6.41 | 7.34 | 3.82 | 10.3 | 6.69 | 5.5
